From PubChem BioAssay (Tox21) come the findings set out here.

Inconclusive results are not listed. Active and inactive are the calls of the source. Unless noted, calls follow the shape of the dose curve; as a rule, active = well fitted curve in the direction sought with a large enough effect in the repeat runs; inconclusive = weak or mixed curves; inactive = no such curve, though single readings can be large; an effect the other way counts as inactive or inconclusive.

The nature of test [1]: qHTS assay to identify aromatase inhibitors - cell viability counter screen (AID 743084).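 Also: cells stimulated with testosterone during compound exposure; nearly all actives have a fitted effect of over 55% in size.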
For test [2], the target named is Aryl hydrocarbon receptor (Homo sapiens) (UniProt P35869). Nature of the test: qHTS assay to identify small molecule that activate the aryl hydrocarbon receptor (AhR) signaling pathway (AID 743085). Also: nearly all actives have a fitted effect of over 15% in size. Also: potency is read from the fitted curve at half-maximal effect.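 As to activation: HG2L7.5c1 human HepG2 liver cells with stably integrated DRE-driven firefly reporter; series mostly up to about 70 µM.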 The essentials:
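Steps: seed HepG2-AhR-luc cells; allow 5 h at 37C; pin-transfer test compound or vehicle; incubate 24 h at 37C; add viability dye (30 min, 37C) and read fluorescence; add luciferase substrate (30 min, RT) and read luminescence.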

The nature of test [3]: qHTS assay to identify small molecule that activate the aryl hydrocarbon receptor (AhR) signaling pathway - cell viability counter screen (AID 743086).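 Also: HepG2 liver cells carrying the AhR DRE luciferase reporter; series mostly up to about 70 µM; nearly all actives have a fitted effect of over 45% in size.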 In outline:
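Cytotoxicity counter screen: CellTiter-Fluor signal (30 min, 37 C) in 4000 HepG2 cells/well carrying the DRE-luciferase reporter, following 24 h compound exposure at 37 C.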
Background: In qHTS, concentration-response curves come from the screen itself.

For test [4], the target named is Peroxisome proliferator-activated receptor gamma (Homo sapiens) (UniProt P37231). As to the kind of experiment: qHTS assay to identify small molecule agonists of the peroxisome proliferator-activated receptor gamma (PPARg) signaling pathway (AID 743094; active = well fitted activation curve with a large enough effect in the signal ratio in the repeat runs, not every such curve was filed as active; the % refers to the signal ratio). The essentials: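 Agonist activity was taken from a beta-lactamase reporter (FRET substrate, 1 h at room temperature) in HEK293H cells carrying a PPARg UAS-bla construct. Compounds in DMSO were incubated 17 h at 37C after a 5 h cell pre-incubation.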

Test [5] is described as follows: qHTS assay for small molecule agonists of the antioxidant response element (ARE) signaling pathway - cell viability counter screen (AID 743203; calls by dose curve; also: nearly all actives have a fitted effect of over 55% in size; also: potency is read from the fitted curve at half-maximal effect). The essentials:
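Viability counter screen: CellTiter-Glo luminescence, read after 30 min at room temperature, in ARE-bla HepG2 wells. Compound exposure lasted 16 h at 37C/5% CO2, following a 5 h pre-incubation of the cells after plating.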

Test [6] can be described thus: qHTS assay for small molecule activators of the heat shock response signaling pathway (AID 743210; active = well fitted activation curve with a large enough effect in the signal ratio in the repeat runs, with a control signal flat, not every such curve was filed as active; the % refers to the signal ratio; also: series mostly up to about 63 µM). The essentials: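 Compound exposure lasted 5 h at 37 C in HeLa cells carrying a heat-shock-element-driven beta-lactamase reporter. Read-out: fluorescence intensity after 2.5 h room-temperature loading with LiveBLAzer B/G FRET substrate.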
Test [7] is described as follows: qHTS assay to identify small molecule agonists of the peroxisome proliferator-activated receptor delta (PPARd) signaling pathway - cell viability counter screen (AID 743211). Also: nearly all actives have a fitted effect of over 55% in size. Also: potency is read from the fitted curve at half-maximal effect. The essentials:
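Viability of GeneBLAzer PPARd UAS-bla HEK293H cells was assessed after 17 h compound incubation at 37C, using CellTiter-Glo reagent added after the reporter read and luminescence recorded 30 min later.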

The target in test [8] is Peroxisome proliferator-activated receptor delta (Homo sapiens) (UniProt Q03181). As to the kind of experiment: qHTS assay to identify small molecule agonists of the peroxisome proliferator-activated receptor delta (PPARd) signaling pathway (AID 743212; calls by dose curve;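 also: HEK293H cells with PPARd UAS beta-lactamase reporter GeneBLAzer system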). The essentials:
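Beta-lactamase reporter readout: a ratiometric FRET signal from the LiveBLAzer substrate after 2 h at room temperature. Compound exposure at 37 °C in PPARδ-bla HEK293H cells driven by an upstream activator sequence.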

Test [9] can be described thus: qHTS assay to identify small molecule antagonists of the peroxisome proliferator-activated receptor delta (PPARd) signaling pathway - cell viability counter screen (AID 743213). Also: nearly all actives have a fitted effect of over 50% in size. In outline:
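Cytotoxicity counter screen: CellTiter-Glo luminescence read 30 min after addition, in the same wells as the reporter assay. There, PPARd UAS-bla HEK293H cells (3000/well) were treated 17 h at 37 C with compound and 300 nM L165041.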

For test [10], the target named is Peroxisome proliferator-activated receptor delta (Homo sapiens) (UniProt Q03181). As to the kind of experiment: qHTS assay to identify small molecule antagonists of the peroxisome proliferator-activated receptor delta (PPARd) signaling pathway (AID 743215; active = well fitted inhibition curve with a large enough effect in the signal ratio in the repeat runs, not every such curve was filed as active; the % refers to the signal ratio;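 also: cells stimulated with agonist L165041 at 300 nM final during compound exposure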; also: potency is read from the fitted curve at half-maximal effect). The essentials: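 Agonist L165041 (300 nM final) added with compound to PPARd-bla HEK293H UAS-bla reporter cells; 17 h incubation at 37 C. Read-out: LiveBLAzer FRET substrate, 2 h at room temperature, fluorescence intensity.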

The nature of test [11]: qHTS assay to identify small molecule agonists of the farnesoid-X-receptor (FXR) signaling pathway - cell viability counter screen (AID 743218). Also: nearly all actives have a fitted effect of over 45% in size. Also: potency is read from the fitted curve at half-maximal effect. In outline: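 Viability counter screen in the same wells: CellTiter-Glo luminescence, 30 min room-temperature incubation, measured after the beta-lactamase read. Cells were GeneBLAzer FXR-UAS-bla HEK 293T, compound-treated 16 h at 37C.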

A short description of test [12]: qHTS assay to identify small molecule antagonists of the farnesoid-X-receptor (FXR) signaling pathway - cell viability counter screen (AID 743221; active = well fitted cell-killing curve with a large enough effect in the repeat runs, not every such curve was filed as active; also: nearly all actives have a fitted effect of over 50% in size; also: potency is read from the fitted curve at half-maximal effect). In outline:
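Quantitative HTS of the Tox21 10K library run in parallel with the beta-lactamase reporter read. HEK 293T cells carrying a UAS-driven bla reporter got compound and 50 uM CDCA (final) for 16 h; ATP-based luminescence followed.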

For test [13], the target named is Vitamin D3 receptor (Homo sapiens) (UniProt P11473). As to the kind of experiment: qHTS assay to identify small molecule agonists of the vitamin D receptor (VDR) signaling pathway (AID 743222; calls by dose curve). The essentials:
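Agonist mode, beta-lactamase reporter: fluorescence from LiveBLAzer B/G FRET substrate (2 h, room temperature) read after 16 h compound treatment at 37 C of VDR-bla cells, which were pre-incubated 4 h after seeding.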

Test [14] shares this target. Nature of the test: qHTS assay to identify small molecule antagonists of the vitamin D receptor (VDR) signaling pathway (AID 743223; active = well fitted inhibition curve with a large enough effect in the signal ratio in the repeat runs, not every such curve was filed as active; the % refers to the signal ratio). The essentials: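 Fluorescence from LiveBLAzer B/G FRET substrate, read after 2 h at room temperature, reflects beta-lactamase reporter activity in VDR-bla cells treated 16 h at 37C with compounds and agonist 1alpha,25-dihydroxyvitamin D3 (3 nM final).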

Test [15] can be described thus: qHTS assay to identify small molecule antagonists of the peroxisome proliferator-activated receptor gamma (PPARg) signaling pathway - cell viability counter screen (AID 743194). Also: nearly all actives have a fitted effect of over 55% in size. Also: potency is read from the fitted curve at half-maximal effect. The following applies: Potency: co-treated with 50 nM rosiglitazone unless noted. In outline:
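Viability was measured as CellTiter-Glo luminescence in GeneBLAzer PPARg UAS-bla HEK293H cells. These cells had been exposed 17 h at 37 C to compounds together with rosiglitazone at 50 nM final, with the beta-lactamase readout taken in the same wells.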

Test [16] can be described thus: qHTS assay for small molecule agonists of the antioxidant response element (ARE) signaling pathway (AID 743202; active = well fitted activation curve with a large enough effect in the signal ratio in the repeat runs, not every such curve was filed as active; the % refers to the signal ratio; also: potency is read from the fitted curve at half-maximal effect). The essentials: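 After 16 hours of compound treatment at 37 C, HepG2 cells with a stably integrated ARE-driven beta-lactamase reporter were loaded 2 hours at room temperature with LiveBLAzer B/G FRET substrate and fluorescence intensity measured.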
Test [17] can be described thus: qHTS assay for small molecule activators of the heat shock response signaling pathway - cell viability counter screen (AID 743209). Also: nearly all actives have a fitted effect of over 50% in size. Also: potency is read from the fitted curve at half-maximal effect. In outline:
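Cytotoxicity counter screen run in the same wells as the heat-shock bla reporter assay: HeLa HSE-bla cells, 5 h compound exposure at 37 C, viability read by CellTiter-Glo luminescence.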

Test [18] addresses Bile acid receptor (Homo sapiens) (UniProt Q96RI1). Nature of the test: qHTS assay to identify small molecule antagonists of the farnesoid-X-receptor (FXR) signaling pathway (AID 743217; active = well fitted inhibition curve with a large enough effect in the signal ratio in the repeat runs, not every such curve was filed as active; the % refers to the signal ratio; also: potency is read from the fitted curve at half-maximal effect). In outline:
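Antagonist mode: chenodeoxycholic acid at 50 uM final stimulates a UAS-driven beta-lactamase reporter in HEK 293T FXR-bla cells during 16 h, 37C compound exposure. Read-out is FRET substrate fluorescence after 2 h at room temperature.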

For test [19] the target is unchanged. As to the kind of experiment: qHTS assay to identify small molecule agonists of the farnesoid-X-receptor (FXR) signaling pathway (AID 743220; active = well fitted activation curve with a large enough effect in the signal ratio in the repeat runs, not every such curve was filed as active; the % refers to the signal ratio). The essentials:
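FXR-UAS-bla HEK 293T cells carrying a UAS-driven beta-lactamase reporter were plated for 5 h at 37C/5% CO2, then exposed to DMSO-dissolved Tox21 10K compounds for 16 h at 37C. A LiveBLAzer B/G FRET substrate was loaded for 2 h at room temperature before fluorescence reading.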

In test [20] the target is Peroxisome proliferator-activated receptor gamma (Homo sapiens) (UniProt P37231). As to the kind of experiment: qHTS assay to identify small molecule antagonists of the peroxisome proliferator-activated receptor gamma (PPARg) signaling pathway (AID 743191; calls by dose curve; also: series mostly up to about 63 µM; nearly all actives have a fitted effect of over 30% in size). In outline:
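Beta-lactamase reporter under UAS control in HEK293H PPARg-bla cells; compound treatment 17 h at 37C. Read-out: fluorescence intensity after 1 h room-temperature incubation with LiveBLAzer B/G FRET substrate.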

Peroxisome proliferator-activated receptor gamma (Homo sapiens), sequence (P37231 whole entry, looked up): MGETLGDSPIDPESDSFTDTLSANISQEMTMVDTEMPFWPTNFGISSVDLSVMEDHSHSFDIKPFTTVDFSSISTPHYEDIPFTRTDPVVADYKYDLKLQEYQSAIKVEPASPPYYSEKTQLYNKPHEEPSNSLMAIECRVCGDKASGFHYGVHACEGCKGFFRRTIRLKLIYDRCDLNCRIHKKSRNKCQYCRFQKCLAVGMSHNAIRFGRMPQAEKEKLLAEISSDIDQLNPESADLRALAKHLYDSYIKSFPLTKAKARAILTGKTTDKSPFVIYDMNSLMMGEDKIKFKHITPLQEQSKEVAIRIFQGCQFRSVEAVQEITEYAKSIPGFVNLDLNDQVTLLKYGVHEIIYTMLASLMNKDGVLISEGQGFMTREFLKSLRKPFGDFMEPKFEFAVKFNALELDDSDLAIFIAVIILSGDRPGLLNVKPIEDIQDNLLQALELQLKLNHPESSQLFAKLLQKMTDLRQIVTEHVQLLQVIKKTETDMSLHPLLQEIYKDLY
Aryl hydrocarbon receptor (Homo sapiens), sequence (P35869 whole entry, looked up): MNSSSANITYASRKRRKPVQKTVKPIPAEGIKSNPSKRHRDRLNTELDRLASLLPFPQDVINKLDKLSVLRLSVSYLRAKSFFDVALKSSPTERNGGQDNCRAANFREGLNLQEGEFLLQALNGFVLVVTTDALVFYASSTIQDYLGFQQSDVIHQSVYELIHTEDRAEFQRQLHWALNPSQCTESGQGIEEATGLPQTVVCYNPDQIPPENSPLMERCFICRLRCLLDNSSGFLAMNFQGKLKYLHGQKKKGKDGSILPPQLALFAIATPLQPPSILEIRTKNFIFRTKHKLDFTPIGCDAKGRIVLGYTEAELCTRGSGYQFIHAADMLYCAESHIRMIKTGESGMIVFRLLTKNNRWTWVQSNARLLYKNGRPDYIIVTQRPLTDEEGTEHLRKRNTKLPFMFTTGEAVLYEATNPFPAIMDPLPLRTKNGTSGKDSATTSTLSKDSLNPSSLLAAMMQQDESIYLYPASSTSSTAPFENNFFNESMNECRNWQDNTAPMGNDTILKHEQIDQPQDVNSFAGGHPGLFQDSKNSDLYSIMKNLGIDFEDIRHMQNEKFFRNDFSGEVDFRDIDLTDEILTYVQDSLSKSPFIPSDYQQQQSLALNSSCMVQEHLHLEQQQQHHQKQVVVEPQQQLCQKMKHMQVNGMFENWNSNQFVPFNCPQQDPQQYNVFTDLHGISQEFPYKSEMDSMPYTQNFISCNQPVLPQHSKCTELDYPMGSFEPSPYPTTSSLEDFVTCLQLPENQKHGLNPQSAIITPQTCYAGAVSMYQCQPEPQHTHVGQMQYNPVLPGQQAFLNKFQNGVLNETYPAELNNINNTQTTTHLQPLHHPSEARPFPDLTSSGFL
Bile acid receptor (Homo sapiens), sequence (Q96RI1 whole entry, looked up): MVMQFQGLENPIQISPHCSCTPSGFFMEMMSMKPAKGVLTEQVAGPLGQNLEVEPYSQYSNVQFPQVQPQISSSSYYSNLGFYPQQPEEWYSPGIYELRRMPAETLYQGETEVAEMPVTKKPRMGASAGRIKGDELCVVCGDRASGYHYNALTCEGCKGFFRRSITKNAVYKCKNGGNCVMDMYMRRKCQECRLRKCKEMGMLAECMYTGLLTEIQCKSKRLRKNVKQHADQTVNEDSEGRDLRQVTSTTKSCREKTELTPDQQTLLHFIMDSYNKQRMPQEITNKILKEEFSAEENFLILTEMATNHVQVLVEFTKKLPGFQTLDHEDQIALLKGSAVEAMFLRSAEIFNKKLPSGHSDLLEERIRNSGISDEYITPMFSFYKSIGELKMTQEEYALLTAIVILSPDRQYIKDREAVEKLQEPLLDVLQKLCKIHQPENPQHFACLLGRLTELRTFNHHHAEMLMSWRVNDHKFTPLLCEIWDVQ
Peroxisome proliferator-activated receptor delta (Homo sapiens), sequence (Q03181 whole entry, looked up): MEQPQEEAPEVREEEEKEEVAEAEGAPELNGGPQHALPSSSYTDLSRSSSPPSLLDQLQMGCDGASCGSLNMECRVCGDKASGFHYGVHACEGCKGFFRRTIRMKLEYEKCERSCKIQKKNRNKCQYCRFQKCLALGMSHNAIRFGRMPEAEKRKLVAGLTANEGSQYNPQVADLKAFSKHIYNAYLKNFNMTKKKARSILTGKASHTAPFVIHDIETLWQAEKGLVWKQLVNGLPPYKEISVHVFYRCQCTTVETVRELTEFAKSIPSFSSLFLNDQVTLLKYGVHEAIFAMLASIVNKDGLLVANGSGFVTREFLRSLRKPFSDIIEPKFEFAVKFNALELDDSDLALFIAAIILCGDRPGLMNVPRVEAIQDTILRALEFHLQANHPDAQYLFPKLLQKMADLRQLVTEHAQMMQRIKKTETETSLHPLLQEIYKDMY
Vitamin D3 receptor (Homo sapiens), sequence (P11473 whole entry, looked up): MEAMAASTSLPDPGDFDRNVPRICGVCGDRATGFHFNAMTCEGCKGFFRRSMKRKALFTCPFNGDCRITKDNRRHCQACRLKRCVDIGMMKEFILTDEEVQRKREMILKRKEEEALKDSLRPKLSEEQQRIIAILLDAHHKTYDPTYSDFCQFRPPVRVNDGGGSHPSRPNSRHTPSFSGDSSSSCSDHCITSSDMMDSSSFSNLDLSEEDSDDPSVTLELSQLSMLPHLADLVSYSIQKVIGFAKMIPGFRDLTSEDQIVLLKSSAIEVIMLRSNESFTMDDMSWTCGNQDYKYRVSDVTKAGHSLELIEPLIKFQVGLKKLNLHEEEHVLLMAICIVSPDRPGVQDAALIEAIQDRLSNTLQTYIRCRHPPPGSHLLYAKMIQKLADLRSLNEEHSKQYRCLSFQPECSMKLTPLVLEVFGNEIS

As for `CC(=O)C(Cl)C(=O)N(C)C` (stereo not given), the Potency result in [1], in [2], in [3], in [4], in test [5] and in test [6] was “inactive” in each case. Moreover, the Potency entry in test [7], in [8], in [9], in test [10], in test [11] and in test [12] was “inactive” in each case. The Potency result in test [13] and in test [14] was “inactive” throughout.

Take `Cc1ccc2cc3c(ccc4ccccc43)c3c2c1CC3`: the Potency result in test [1], in test [3], in [15], in test [5], in [17] and in [7] was “inactive” in each case. Further, the Potency entry in test [9], in [11], in [12], in test [13] and in test [14] was “inactive” each time. Moreover, the Potency in test [2] was 0.487 µM (active); in [16] it was 1.22 µM (active).

`O=C(O)[C@H](O)[C@@H](O)C(=O)O`: the Potency result in test [1], in test [2], in test [3], in test [15], in [16] and in [5] was “inactive” each time. Besides, the Potency result in [17], in test [7], in test [9], in test [18], in test [11] and in test [19] was “inactive” throughout. Also, in test [12], the Potency entry was “inactive”.

In the case of `CCCCCCC[CH2][Sn]([Cl])([Cl])[CH2]CCCCCCC`, the Potency entry in test [1], in test [3] and in test [19] was “inactive” in each case. In addition, the Potency in test [2] was 21.7 µM (active); in test [15] it was 48.9 µM (active); in test [16], 0.863 µM (active); in test [5] it was 54.4 µM (active); in test [17] it was 30.9 µM (active); in test [7], 24.5 µM (active). Besides, the Potency in test [11] is 11 µM (active); in test [12] it was 54.9 µM (active).

As for `CC(C)(C)c1ccc(OP(=O)(Oc2ccccc2)Oc2ccccc2)cc1`, the Potency entry in [1], in [2], in test [3], in test [4], in test [5] and in test [6] was “inactive” throughout. Also, the Potency entry in [11], in test [19], in test [13] and in [14] was “inactive” each time. The Potency in [10] is 22 µM (active); in [18] it was 24.7 µM (active).

`[Cl-].[Cl-].[Cl-].[Yb+3]`: the Potency entry in test [1], in test [2], in [3], in test [15], in test [16] and in [5] was “inactive” in each case. Also, the Potency entry in test [17], in [6], in test [7], in test [9] and in [11] was “inactive” throughout.

For `CCc1cccc(C)c1N(C(=O)CCl)[C@@H](C)COC`, the Potency result in [1], in [2], in test [3], in test [15], in [5] and in [6] was “inactive” in each case. For the same compound, the Potency result in [7], in [9], in test [11] and in test [12] was “inactive” in each case. The Potency in test [16] was 9.69 µM (active).

Turning to `O=[N+]([O-])c1ccc(Cl)c(Cl)c1Cl`, the Potency result in test [1], in test [2], in test [4], in [20], in test [15] and in [5] was “inactive” in each case. The Potency result in test [17], in [6], in test [7], in test [8], in test [9] and in test [10] was “inactive” in each case. Further, the Potency entry in [11], in [12] and in [13] was “inactive” in each case.

`CCCCn1cc[n+](C)c1.[Cl][Fe-]([Cl])([Cl])[Cl]`: the Potency entry in [1], in test [2], in [3], in [5], in [17] and in [7] was “inactive” throughout. Also, the Potency entry in test [9], in test [11] and in [12] was “inactive” throughout.

`CCCCN(CCCC)C(=S)[S-].CCCCN(CCCC)C(=S)[S-].[Ni+2]`: the Potency result in test [1], in [2], in test [4], in test [20], in [15] and in [16] was “inactive” throughout. For the same compound, the Potency result in [5], in test [17], in test [6], in test [7], in test [9] and in test [11] was “inactive” in each case. Further, in test [14], the Potency result was “inactive”.

As for `CCCCn1cc[n+](C)c1` (tested in a mixture with another compound), the Potency entry in test [1], in test [2], in [3], in test [15], in [5] and in test [17] was “inactive” in each case. In addition, the Potency entry in test [7], in test [9], in test [11] and in test [12] was “inactive” in each case.

For the compound `O=[N+]([O-])c1ccccc1-c1ccccc1`, the Potency entry in test [1], in test [2], in [4], in test [20], in test [15] and in test [16] was “inactive” throughout. For the same compound, the Potency result in test [5], in test [17], in test [6], in [7], in test [9] and in test [11] was “inactive” each time. Also, in test [12], the Potency entry was “inactive”.
